These results are taken from PubChem BioAssay (NCI).

The panel holds about 83,000 compounds, 20% with a hit somewhere; the sample as a whole holds those more often.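 Testing used 96-well plates and a 48-hour single-concentration exposure. Example: -40 means 40% of the starting cells died.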 Active and inactive are the calls of the source. How the source made its calls: active means growth percent below 10; inactive means the rest.

The test system of one test is K-562 leukemia. Put plainly: NCI-60 one-dose screen, 48 h (100 = growth as untreated, 0 = no growth, -100 = all killed). As to conditions: 10 µM unless noted.
`COc1ccc(C(=S)N2CCN(c3cccc(C)c3)CC2)cc1OC`: the growth was 25.5% (inactive).
As to `COc1cc(CCCO)c(OC)c(OC)c1OC`, the growth is 104% (inactive).
For `O=C(Nc1nc2ccc(F)cc2s1)c1cccnc1Nc1ccc(Cl)cc1Cl`, the growth is 4.08% (active).
In the case of `Cc1cccc2c3c(sc12)C(c1ccc(F)cc1)C(C#N)=C(N)O3` (configuration not stated), the growth was 8.65% (active).
Take `BrCCCc1n(Cc2ccc3ccccc3c2)c2ccccc2[n+]1Cc1ccc2ccccc2c1`: the growth is -13% (active).
On the same count and under the same terms, next, `CCOC(=O)Cn1c(C)c(/C=N/NC(=O)c2cc3c(ccc4ccccc43)o2)c2ccccc21`: 10.9% (inactive).
With `CCOC(=O)c1sc2ncc(-c3ccc(OC)cc3)n2c1C`, the growth was 91.2% (inactive).
`O=c1c2cccc(F)c2sc2c(NCCCNCCO)nc3ccccc3c12`: the growth is -20% (active).
Regarding `CNCCCNc1nc2ccccc2c2c(=O)c3cc(F)ccc3sc12`, the growth is -38.7% (active).
For the compound `CC(=O)OC[C@H]1OC(Sc2sc(C(=O)c3ccc(Cl)cc3)c(N)c2-c2nc3ccccc3s2)[C@H](OC(C)=O)[C@@H](OC(C)=O)[C@@H]1OC(C)=O` (some centres not stated), the growth was 87.7% (inactive).
Still for that read-out and setting: next, `OC(c1ccccc1)C(NC(Cc1ccccc1)c1ccccc1)c1ccccc1` (configuration not stated): 82.5% (inactive); `CCOC(=O)c1cn2ncnc(Oc3ccc(NC(=O)NCCN(C)C)c(Cl)c3)c2c1C`: 4.33% (active).
Still for that read-out and setting: next, `Cc1nc2ccccc2c(/C=C/c2ccccc2)c1C(=O)/C=C/c1ccc(C(F)(F)F)cc1`: 1.82% (active); `Cc1[nH]c(C(=O)Nc2ccc(C(=O)NCCN)cc2OC(C)C)c(Cl)c1Cl`: -19.3% (active).
In the case of `CN1CCN(c2ccc(-c3cnc4c(-c5csc6ccccc56)cnn4c3)cc2)CC1`, the growth was 3.45% (active).
As to `c1ccc(-c2nc3sc(-c4ccccc4)cn3n2)cc1`, the growth is 88.5% (inactive).
For `COc1c(B(O)O)cc(F)cc1-c1nc2ccc3[nH]ncc3c2c2c1CCCC2`, the growth was 30.5% (inactive).
On the same count and under the same terms, the value for `CNCCCC12CCC(c3ccccc31)c1ccccc12` was 80.6% (inactive); that for `C=C1C(=O)O[C@H]2[C@H]1CC/C(COC(=O)C(C)c1ccc(CC(C)C)cc1)=C\CC[C@@]1(C)O[C@@H]21` (some centres not stated) was -4.97% (active); that for `CC1=C(C)C(=O)C(Nc2cccc(C(=O)OC(C)(C)C)c2)=C(Br)C1=O` was 0% (active).
Same read-out and setting: next, `COc1ccc(C2CC(c3ccc(Nc4ccnc5cc(Cl)ccc45)cc3)=NN2C=O)cc1` (configuration not stated): 17.4% (inactive); `Cc1nc(NC(=O)COc2ccc(/C=C3\Cc4ccc(Cl)cc4C3=O)cc2)sc1C`: 106% (inactive).
`Cc1ccc2c(-c3cc(-c4ccccc4)nc(N)c3C#N)cc(=O)oc2c1`: the growth was 108% (inactive).
As to `CN(C)c1ccc(/C=N\Nc2cc(=O)[nH]c3ccc(Cl)cc23)cc1`, the growth was 91.8% (inactive).

The test system of the next test is MALME-3M melanoma. Described as above. Particulars: 10 µM unless noted.
For `O=C1COCCN1c1ccc(NCc2cn(C(=O)c3ccc(Cl)cc3)c3ccccc23)cc1`, the growth was 78.1% (inactive).
Consider `COc1ccc(-c2cnc3ccccc3n2)cc1`, for which the growth is 103% (inactive).
With `CCOC(=O)C1=C(N)Oc2c(sc3c(C)cccc23)C1c1ccc(OC)cc1` (configuration not stated), the growth was 43.9% (inactive).
Same read-out and setting: the value for `FC(F)(F)c1cc(Nc2ccc3c(OCCCN4CCOCC4)cccc3n2)ccc1Cl` was 54.3% (inactive); that for `COc1cc(C(=O)c2cc(C)c3[nH]c4ccc(O)cc4c3c2C)cc(OC)c1OC` was -8.11% (active); that for `Cc1ccc(C(=O)N/N=C/c2cccc(Oc3ccccc3)c2)cn1` was 64.8% (inactive).
Same read-out and setting: next, `CC(=O)CC(c1cccs1)c1c(-c2ccccc2)[nH]c2ccccc12` (configuration not stated): 104% (inactive).
As for `NC(=O)C1(Nc2ccc(Br)cc2)CCCC1`, the growth was 108% (inactive).
Take `COc1ccc(-c2c(C(=O)NS(C)(=O)=O)n(Cc3cccc(C(F)(F)F)c3)c3ccccc23)cc1`: the growth is 76.8% (inactive).
With `O=C1NC(=O)C(c2ccccc2)(c2ccccc2)N1Cc1cn(-c2c3ccccc3nc3ccccc23)nn1`, the growth is 104% (inactive).
For `CCCCn1c(-c2ccc(C(=O)O/N=C(\N)c3ccc(OC)cc3)cc2)nc(-c2ccccc2)c1-c1ccccc1`, the growth is -51.7% (active).
Consider `COc1cc(Nc2nc(NCCN)nc3cc[nH]c(=O)c23)cc(OC)c1`, for which the growth is 46.9% (inactive).
Turning to `COc1ccc(-c2[nH]c3ccc(OC)cc3c2/C=C(\C#N)S(=O)(=O)c2ccccc2)cc1`, the growth is 61.3% (inactive).
On the same count and under the same terms, next, `COc1ccc(C2=Nn3c(nnc3-c3cc(Cl)cc(Cl)c3Cl)SC2)cc1`: 37.2% (inactive).
For the compound `COc1ccc(C(=S)N2CCN(c3cccc(C)c3)CC2)cc1OC`, the growth was 80% (inactive).
For the compound `COc1cc(CCCO)c(OC)c(OC)c1OC`, the growth is 100% (inactive).
The same measure, in the same setting: the value for `O=C(Nc1nc2ccc(F)cc2s1)c1cccnc1Nc1ccc(Cl)cc1Cl` was -15.9% (active).
Take `Cc1cccc2c3c(sc12)C(c1ccc(F)cc1)C(C#N)=C(N)O3` (configuration not stated): the growth was 73.8% (inactive).
On to `BrCCCc1n(Cc2ccc3ccccc3c2)c2ccccc2[n+]1Cc1ccc2ccccc2c1`, for which the growth is -73.2% (active).
Turning to `CCOC(=O)Cn1c(C)c(/C=N/NC(=O)c2cc3c(ccc4ccccc43)o2)c2ccccc21`, the growth was 70.8% (inactive).
On to `CCOC(=O)c1sc2ncc(-c3ccc(OC)cc3)n2c1C`, for which the growth was 101% (inactive).
With `O=c1c2cccc(F)c2sc2c(NCCCNCCO)nc3ccccc3c12`, the growth was 74% (inactive).
The same measure, in the same setting: next, `CNCCCNc1nc2ccccc2c2c(=O)c3cc(F)ccc3sc12`: 84.2% (inactive); `CC(=O)OC[C@H]1OC(Sc2sc(C(=O)c3ccc(Cl)cc3)c(N)c2-c2nc3ccccc3s2)[C@H](OC(C)=O)[C@@H](OC(C)=O)[C@@H]1OC(C)=O` (some centres not stated): 69.4% (inactive).
Still for that read-out and setting: the value for `OC(c1ccccc1)C(NC(Cc1ccccc1)c1ccccc1)c1ccccc1` (configuration not stated) was 91.9% (inactive); that for `CCOC(=O)c1cn2ncnc(Oc3ccc(NC(=O)NCCN(C)C)c(Cl)c3)c2c1C` was 58.9% (inactive); that for `Cc1nc2ccccc2c(/C=C/c2ccccc2)c1C(=O)/C=C/c1ccc(C(F)(F)F)cc1` was -61.4% (active).
Still for that read-out and setting: the value for `Cc1[nH]c(C(=O)Nc2ccc(C(=O)NCCN)cc2OC(C)C)c(Cl)c1Cl` was 63.3% (inactive); that for `CN1CCN(c2ccc(-c3cnc4c(-c5csc6ccccc56)cnn4c3)cc2)CC1` was -70.1% (active); that for `c1ccc(-c2nc3sc(-c4ccccc4)cn3n2)cc1` was 124% (inactive).
In the case of `COc1c(B(O)O)cc(F)cc1-c1nc2ccc3[nH]ncc3c2c2c1CCCC2`, the growth is 20.3% (inactive).
Regarding `CNCCCC12CCC(c3ccccc31)c1ccccc12`, the growth is 82.6% (inactive).
With `C=C1C(=O)O[C@H]2[C@H]1CC/C(COC(=O)C(C)c1ccc(CC(C)C)cc1)=C\CC[C@@]1(C)O[C@@H]21` (some centres not stated), the growth was -25.6% (active).
Take `CC1=C(C)C(=O)C(Nc2cccc(C(=O)OC(C)(C)C)c2)=C(Br)C1=O`: the growth is 88.3% (inactive).
For `COc1ccc(C2CC(c3ccc(Nc4ccnc5cc(Cl)ccc45)cc3)=NN2C=O)cc1` (configuration not stated), the growth is 62% (inactive).
The same measure, in the same setting: the value for `Cc1nc(NC(=O)COc2ccc(/C=C3\Cc4ccc(Cl)cc4C3=O)cc2)sc1C` was 238% (inactive).
Take `Cc1ccc2c(-c3cc(-c4ccccc4)nc(N)c3C#N)cc(=O)oc2c1`: the growth is 94.8% (inactive).
On the same count and under the same terms, the value for `CN(C)c1ccc(/C=N\Nc2cc(=O)[nH]c3ccc(Cl)cc23)cc1` was 122% (inactive).
